High-throughput results from PubChem.
Only some compounds are listed: those with a hit (about 2.6% of all), similar ones and a draw of the others.
Cruzain inh noDet: cruzain (T. cruzi) inhibition without detergent. Potency, µM, most hits filed as inhibitors. P25779. purified cruzain, Z-FR-AMC fluorescence, no detergent. AID 1476. actives 2.3% (n = 200,000); further: nearly all actives have a fitted effect of over 40% in size
Target sequence (P25779 123-467 limits assumed): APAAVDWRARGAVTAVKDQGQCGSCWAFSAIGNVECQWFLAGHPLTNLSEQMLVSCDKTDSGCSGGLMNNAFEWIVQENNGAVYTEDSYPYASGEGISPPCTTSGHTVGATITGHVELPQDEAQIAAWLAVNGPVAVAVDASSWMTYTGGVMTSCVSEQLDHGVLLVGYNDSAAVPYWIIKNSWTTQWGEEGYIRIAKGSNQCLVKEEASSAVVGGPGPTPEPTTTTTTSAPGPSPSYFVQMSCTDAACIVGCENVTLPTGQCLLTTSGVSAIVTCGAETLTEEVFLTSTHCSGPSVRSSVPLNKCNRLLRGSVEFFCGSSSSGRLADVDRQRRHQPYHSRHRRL
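Purified cruzain at 1.5 nM, pre-incubated 15 min with compound at room temperature in 100 mM sodium acetate pH 5.5, 5 mM DTT, 0.00005% Triton X-100. Reaction started with 2 uM Z-FR-AMC; AMC fluorescence increase over 60 s gives rate.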
Cruzain inh Det: blocks cruzain activity in presence of Triton detergent | purified cruzain, Z-FR-AMC fluorescence, 0.01% Triton | Potency, µM, usual class: inhibitors | actives 0.43% (n = 200,000); further: nearly all actives have a fitted effect of over 40% in size
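In this qHTS format, compounds are incubated with 1.5 nM cruzain for 15 min at room temperature before 2 uM Z-FR-AMC is added. Release of AMC is followed at 360/450 nm, and progress is taken as the 60 s fluorescence difference.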
Large screens that a line does not name were inactive. The call rests on the fitted dose curve; in most records, active means well fitted curve in the direction sought with a large enough effect; inconclusive means small, poorly fitted or top-dose-only effect, or another doubt; inactive means no such curve, though single readings can be large; an effect the other way counts as inactive or inconclusive.

COc1ccccc1NC(=O)c1c(NC(=O)c2ccco2)sc2c1CCC(C(C)(C)C)C2 (stereo unspecified)	none
Cn1cnnc1SCC(=O)c1ccc2c(c1)CCCC2	none
CCN(CC)c1ccc2cc(-c3nc(-c4ccc(Cl)cc4Cl)cs3)c(=O)oc2c1	none
COc1ccc2nc(NC(=O)c3ccc(-c4cccc([N+](=O)[O-])c4)o3)sc2c1	Cruzain inh noDet 13µM
Cc1ccc2c(c1)c1c(c(=O)n(-c3cccc(Cl)c3)c(=O)n1CC(N)=O)n2C	none
CCOC(=O)N1CCc2c(sc3c2C(=O)NC(c2cc(OC)c(O)c(OC)c2)N3)C1 (stereo unspecified)	none
Cc1cc(C(=O)CN2C(=O)NC(C)(c3cccc(Br)c3)C2=O)c(C)n1Cc1ccco1 (stereo unspecified)	Cruzain inh noDet 32µM
CC(C)CCNC(=O)CCCn1c(=O)c2cccn2c2ccccc21	none
Cc1ccc(NC(=O)CCC(=O)OCC(=O)c2ccc(-c3ccccc3)cc2)cc1	none
COc1ccc(-n2cc(-c3ccccc3)c3c(NC4CCCC4)ncnc32)cc1	none
O=C(COC(=O)/C=C/c1cccc(C(F)(F)F)c1)Nc1cccc2ccccc12	Cruzain inh noDet inconclusive
COc1ccc(/C=C/C(=O)Nc2cc(C)nn2-c2nc3ccccc3[nH]2)cc1	Cruzain inh noDet inconclusive
COC(=O)c1ccc(C(=O)Nc2cc(Cl)ccc2Cl)cc1NC(=O)c1ccc(N(C)C)cc1	Cruzain inh noDet 3.2µM
CN(Cc1ccc(F)cc1)S(=O)(=O)c1nnc(NC(=O)c2ccc(F)cc2)s1	Cruzain inh noDet 15.8µM
CC1=CC(C)(C)Nc2ccc(OC(=O)CCN3C(=O)c4ccccc4C3=O)cc21	none
Cc1ccc(/C=N/N2CCN(Cc3ccccc3)CC2)s1	none
O=C(Nc1nc(-c2cc(Cl)sc2Cl)cs1)c1ccc(Br)s1	Cruzain inh noDet 7.9µM
Cc1ccc(Cl)cc1NC(=O)c1ccccc1OCC(=O)Nc1ccc(Cl)cc1	none
O=C1OC(Cc2ccccn2)C(=O)C1=C1SCCS1 (stereo unspecified)	none
COc1ccccc1N=Nc1nc(-c2ccccc2)c(-c2ccccc2)[nH]1	none
CC(=O)c1ccc(NC(=O)C(C)Sc2nnnn2C)cc1 (stereo unspecified)	none
O=C(Cc1ccc(-c2ccccc2)cc1)NCCS(=O)(=O)N1CCN(c2ccccc2F)CC1	Cruzain inh noDet 12.6µM
CCOC(=O)C(NC(=O)N1CCCCC1)(c1ccccc1)C(F)(F)F (stereo unspecified)	none
CNC(=S)N1N=C(c2ccc(C)cc2)CC1c1ccc(OC)cc1 (stereo unspecified)	none
COc1cc(/C=N/n2cnnc2)ccc1OCC(=O)N1CCOCC1	none
COc1ccccc1N1CCN(CCCCNC(=O)c2ccc(-c3ccc(C(C)=O)cc3)cc2)CC1	none
Cc1noc(/C=C/N(C)C)c1S(=O)(=O)N1CCC(C(=O)O)CC1	none
Cc1ccc(C2=NNC(c3ccc(Cl)cc3)=Nc3ccccc32)o1	Cruzain inh noDet 12.6µM
O=C(CCn1c(=O)c2cccn2c2cccnc21)NCc1ccccc1Br	none
COc1ccc(CNC(=O)CCc2nc(-c3ccc(OC)cc3)no2)cc1	none
CCCn1c(=O)[nH]c(=O)c2c1nc(-c1ccc3c(c1)OCCO3)n2CCN1CCOCC1	none
COc1ccccc1-n1c(SCC(=O)Nc2nnc(C)s2)nc2c(c1=O)SCC2	Cruzain inh Det 22µM
CCc1cccc(C)c1NC(=S)NCCc1c(C)[nH]c2ccc(C)cc12	none
COc1cccc(N2CCN(c3nc4ccc(C(=O)c5ccccc5)cc4n4c(C)nnc34)CC2)c1	none
CCc1ccc(S(=O)(=O)NCc2csc(-c3ccccc3)n2)s1	none
COc1cc2nc(SCc3ccc(Cl)cc3Cl)n(Cc3cccs3)c(=N)c2cc1OC	Cruzain inh noDet 7.9µM
Cc1cc(/C=C2\Cc3ccccc3C2=O)c(C)n1-c1ccccc1	Cruzain inh noDet 15.8µM
COc1ccccc1CNC(=O)c1cc2cccc3c2n1CCS3	Cruzain inh noDet 25µM
COc1ccc(C(=O)Oc2cc(-c3ccc4c(c3)OCO4)cc(=O)c3c(C)oc(C)c23)cc1	none
COC(=O)c1ccc2c(c1)c(C#Cc1ccccc1)c(-c1ccccc1)n2C	Cruzain inh noDet 18µM
Cc1cc(C(=O)CSc2nc3ccccc3[nH]2)c(C)n1Cc1ccco1	Cruzain inh noDet 25µM
Cc1ccc(C)n1NC(=O)c1ccc(Cl)cc1Cl	Cruzain inh noDet 13µM
CC1CCc2c(sc3nnn(CC(=O)Nc4c(C(C)C)cccc4C(C)C)c(=O)c23)C1 (stereo unspecified)	none
CC(=O)c1ccc(NC(=O)c2ccc3c(c2)N(Cc2cccc(Cl)c2)C(=O)c2ccccc2S3=O)cc1 (stereo unspecified)	none
Cc1nnc(NC(=O)CSc2nnc3c(n2)[nH]c2ccccc23)s1	none
CS(=O)(=O)N(CC(=O)Nc1cccnc1)c1ccc2c(c1)OCO2	none
Cc1nc2cnc(Nc3ccccc3)nc2n(Cc2cccs2)c1=O	none
CC(=O)c1ccc(NC(=O)CSc2nnc3c(n2)[nH]c2ccccc23)cc1	Cruzain inh noDet inconclusive
COc1ccc(-c2csc(/C(C#N)=C/Nc3ccc4c(c3)OCCO4)n2)cc1	Cruzain inh noDet 12.6µM
COC(=O)c1c(NC(=O)CN2CCN(Cc3ccc4c(c3)OCO4)CC2)sc(C)c1C	none
O=C1CN(C(=O)COC(=O)CNC(=O)c2ccccc2)c2ccccc2N1	Cruzain inh noDet 16µM, Cruzain inh Det inconclusive
Cc1ccc(Nc2nc(N)c([N+](=O)[O-])c(N3CCOCC3)n2)cc1	none
C=Cc1ccc(CSc2nc(-c3ccc(C)cc3)nc3c2Cc2c(CO)cnc(C)c2O3)cc1	none
Cc1ccc(S(=O)(=O)c2nc(-c3ccc(F)cc3)oc2SCC(=O)c2ccccc2)cc1	Cruzain inh noDet inconclusive
Cc1no[n+]([O-])c1COc1ccc(/C=C(\C#N)C(N)=O)cc1	none
COc1ccc2c(c1)C(=O)[C@@H](OC(=O)Nc1ccc(C)c(Br)c1)[C@H](c1ccc(OC)c(Br)c1)O2	Cruzain inh noDet 25µM
Cc1c(C(=O)NCCCN2CCOCC2)sc2nc(-c3ccc(F)cc3)cn12	none
CCc1ccc(NC(=O)CN2C(=O)C(=O)c3ccccc32)cc1	none
Cc1ccc(-n2cccc2/C=C2/NC(=O)N(CC(=O)Nc3cccc(C)c3)C2=O)cc1	Cruzain inh noDet 5µM
O=C(NCCC1=CCCCC1)c1ccc2c(c1)N(Cc1cccc(Cl)c1)C(=O)c1ccccc1S2(=O)=O	Cruzain inh noDet inconclusive
COc1cc(/C=C/C(=O)OCC(=O)Nc2cc(C(F)(F)F)ccc2N2CCOCC2)ccc1O	none
Cc1ccnc(NC(=S)NC(=O)/C=C/c2ccc(Cl)cc2)c1	Cruzain inh noDet 4µM
Cc1ccc(C)c(S(=O)(=O)c2nnn3c2nc(NC(C)C)c2sccc23)c1	none
Cc1ccc(C2(C)NC(=O)N(Cc3c(C)noc3C)C2=O)cc1 (stereo unspecified)	none
NC(=O)c1noc(C(=O)N(CC(=O)NC2CCCC2)Cc2ccc3c(c2)OCO3)c1N	Cruzain inh noDet inconclusive
O=C1NCC(c2ccccc2)C1C(=O)N/N=C\c1ccc(-c2cccc(Cl)c2Cl)o1 (stereo unspecified)	none
Cc1cccc(/C=C\c2nc3ccccc3c(=O)[nH]2)c1	Cruzain inh noDet inconclusive
Cc1nn(-c2ccccc2)c(N2CCCC2)c1/C=C1\N=C(c2ccc(OC(C)C)cc2)OC1=O	Cruzain inh noDet 5µM, Cruzain inh Det 1.4µM
Cc1ccc(-c2nc(CS(=O)CC(=O)N3CCN(c4cccc(Cl)c4)CC3)c(C)o2)cc1 (stereo unspecified)	Cruzain inh noDet inconclusive
Nc1nc2ccc(S(=O)(=O)N3CCCCC3)cc2s1	none
Oc1cc(O)c2c(c1)O[C@H](c1ccc(O)c(O)c1)[C@@H](O)C2	none
O=C1c2ccccc2C(O)N1c1ccc(Cl)cc1 (stereo unspecified)	none
COc1ccc(C(=O)NC(=S)Nc2nnn(C)n2)cc1	none
O=C(CSc1nnc2c(n1)[nH]c1ccccc12)Nc1ccc2c(c1)OCO2	Cruzain inh noDet 25µM
